Values joined by “and” are separate entries in the source; they are usually repeats but may differ in a detail not shown here. Equal entries are not always repeated. Records with an inconclusive call do not appear. Entries that show only a call come without a potency. Active and inactive are the calls of the source. Calls come from the whole dose curve; as a rule, active = well fitted cell-killing curve with a large enough effect in the repeat runs; inconclusive = weak or mixed curves, or effect the other way; inactive = flat fitted curve, though single readings scatter.
Experiment: qHTS RealTime-Glo MT Cell Viability Assay in HEK293 cells - 16 hour (AID 1224872); note: nearly all actives have a fitted effect of over 50% in size; for activity change, negative = cytotoxicity: top concentration of the series differs between compounds
Conditions: RealTime-Glo luminescence; series mostly up to 76.8 µM; activity change, negative = cytotoxicity: at the top concentration
In short: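 Cells + reagent dispensed (600 cells/well, HEK293) → 5 h at 37 C/5% CO2 → 23 nL compound in DMSO pinned → 40 h at 37 C → luminescence read at 0, 8, 16, 24, 32, 40 h.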
Potency is the fitted concentration of half-maximal effect.

SMILES	Potency	activity change, negative = cytotoxicity
COC(=O)CCCCC(=O)OC	inactive	
O=C(NCC1CCCCN1)c1cc(OCC(F)(F)F)ccc1OCC(F)(F)F (configuration not stated)		-25.6% [at 35.3 µM] (inactive)
CCCCCNCCCCC	inactive	
OB(O)O	inactive	
C=C(C)CC(C)(C)C	inactive	
O=[N+]([O-])c1cc(C(F)(F)F)ccc1Cl	inactive	
CCCCCCC(=O)O	inactive	
CC(=O)OC/C=C(\C)CCC=C(C)C	inactive	
OC[C@H]1O[C@@H](Oc2ccc(O)cc2)[C@H](O)[C@@H](O)[C@@H]1O	inactive	
CC1(C)C(=O)N(Cl)C(=O)N1Cl	inactive	
CC(=O)c1nccs1	inactive	
COc1ccc2cc3[n+](cc2c1OC)CCc1cc2c(cc1-3)OCO2	4.4 µM (active)	
CC(O)CNCC(C)O (configuration not stated)	inactive	
Cc1ccccc1Cl	inactive	
CO[Si](CCCNCCN)(OC)OC	inactive	
Oc1ccc(Cc2ccccc2O)cc1	15.5 µM (active)	
CCCN(CCC)C(=O)SCC	inactive	
CS(=O)(=O)c1ccc(Cl)cc1	inactive	
CC[N+](CC)(CC(=O)Nc1c(C)cccc1C)Cc1ccccc1	inactive	

SMILES	Potency	activity change, negative = cytotoxicity
COc1ccc([C@@H]2CC(=O)c3c(O)cc(O[C@@H]4O[C@H](CO[C@@H]5O[C@@H](C)[C@H](O)[C@@H](O)[C@H]5O)[C@@H](O)[C@H](O)[C@H]4O)cc3O2)cc1OC	inactive	
C1CCCNCC1	inactive	
NC(=O)NC(N)=O	inactive	
O=[N+]([O-])c1ccccc1C(F)(F)F	inactive	
CC(=O)OC(C)(C)C1CC=C(C)CC1 (configuration not stated)	inactive	
CCCCCCCC(=O)O	inactive	
Cc1ccncc1	inactive	
COc1c(Cl)ccc(Cl)c1C(=O)O	inactive	
CN=C(NC#N)NCCSCc1nc[nH]c1C	inactive	
OCC(O)CS (configuration not stated)	inactive	
CCOC(=O)CC(=O)OCC	inactive	
COC(=O)/C=C\C(=O)OC	inactive	
CC1=CC(=O)CC(C)(C)C1		6.62% (inactive)
CC(=O)CC(=O)N(C)C	inactive	
O=c1n(CCCN2CCN(c3cccc(Cl)c3)CC2)nc2ccccn12	12.3 µM (active) and 9.52 µM (active)	
N#CCC(=O)O	inactive	
NC(=O)c1ncn([C@@H]2O[C@H](CO)[C@@H](O)[C@H]2O)n1	inactive	
c1cnc2c(c1)ccc1cccnc12	11 µM (active)	
